Measurements published in PubChem BioAssay (NCATS).
A number with no mark means an inactive call. Records with an inconclusive call do not appear. Entries that show only a call come without a potency. The source made the active and inactive calls. The call rests on the fitted dose curve; in most records, active means well fitted curve in the direction sought with a large enough effect; inconclusive means small, poorly fitted or top-dose-only effect, or another doubt; inactive means no such curve, though single readings can be large; an effect the other way counts as inactive or inconclusive.

Experiments:
[1] = qHTS assay for measurement of the activity of small molecule inhibitors on Zika virus induced Caspase-3 activity in human iPSC derived neural progenitor cells (hNPCs) (AID 1224857); further: nearly all actives have a fitted effect of over 65% in size
Procedure, shortened: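 Values are percent inhibition of virus-induced caspase-3/7 signal, scaled between uninfected cells and ZIKV-infected cells. Infection used 2 FFU/cell for 6 h after 1 h compound exposure.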

[2] = qHTS assay for measurement of the activity of small molecule inhibitors on Zika virus induced Caspase-3 activity in human astrocytoma cells (AID 1224859)
Procedure, shortened: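 Compound added 1 h pre-infection; ZIKV 2 FFU/cell on SNB-19 cells, 6 h, 37 C/5% CO2. Caspase-Glo 3/7 luminescence; values as % inhibition of ZIKV-induced caspase activity.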

[3] = qHTS assay to identify small molecule inhibitors of chordoma cells - UCH-1 (AID 1259355); further: nearly all actives have a fitted effect of over 55% in size
Procedure, shortened: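 A 48hr growth-inhibition format: each drug tested at 15 concentrations together with added auranofin, camptothecin, doxorubicin, rubitecan and topotecan, with cell viability quantified as CellTiter-Glo luminescence.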

| Structure (SMILES) | outcome [1] | outcome [2] | Potency [3] | activity change, negative = inhibition [1] | activity change, negative = inhibition [2] |
| --- | --- | --- | --- | --- | --- |
| O=C1OC(OC(=O)c2cccnc2Nc2cccc(C(F)(F)F)c2)c2ccccc21 (stereo not drawn) | inactive | inactive | inactive |  |  |
| CCOc1ccc2ccccc2c1C(=O)N[C@@H]1C(=O)N2[C@@H]1SC(C)(C)[C@@H]2C(=O)O | inactive | inactive | inactive |  |  |
| Nc1ccc(S(=O)(=O)Nc2ccc(Cl)nn2)cc1 | inactive | inactive | inactive |  |  |
| CC[C@@]1(c2ccccc2)NC(=O)N(C)C1=O | inactive | inactive | inactive |  |  |
| COC(=O)[C@H]1[C@H]2C[C@@H]3c4[nH]c5cc(OC)ccc5c4CCN3C[C@H]2C[C@@H](OC(=O)COc2ccc(OC)cc2)[C@@H]1OC | inactive | inactive | inactive |  |  |
| O=C(CCCN1CCN(c2ccccn2)CC1)c1ccc(F)cc1 | inactive | inactive | inactive |  |  |
| COc1cc(C)c(Cc2cnc(N)nc2N)cc1OC | inactive | inactive | inactive |  |  |
| C[C@]12CC[C@@H]3c4ccc(O)cc4CC[C@H]3[C@@H]1CCC2=O | inactive | inactive |  |  |  |
| CCOC(CN1CCN(CC(C)C(=O)c2ccccc2)CC1)c1ccccc1 (stereo not drawn) | inactive | inactive | inactive |  |  |
| Nc1ccc(S(=O)(=O)Nc2nccs2)cc1 | inactive | inactive | inactive |  |  |
| Cc1cccc(C)c1NC(=O)CN(CC(=O)O)CC(=O)O | inactive | inactive | inactive |  |  |
| CCOC(=O)c1ccc(O)cc1 | inactive | inactive | inactive |  |  |
| CC(=O)c1ccc2c(c1)N(CCCN(C)C)c1ccccc1S2 | inactive | inactive | inactive |  |  |
| CC1(C)Oc2ccc(C#N)cc2[C@@H](N2CCCC2=O)[C@@H]1O | inactive | inactive | inactive |  |  |
| C/C(=C(\CCOP(=O)(O)O)SC(=O)c1ccccc1)N(C=O)Cc1cnc(C)nc1N |  |  | inactive | 4.2% [at 4.53 µM] | 26.7% [at 4.53 µM] |
| COc1ccc2[nH]c(S(=O)Cc3ncc(C)c(OC)c3C)nc2n1 (stereo not drawn) | inactive | inactive | inactive |  |  |
| Cc1ncc(COP(=O)(O)O)c(C=O)c1O | inactive | inactive | inactive |  |  |
| O=C1c2c(O)cccc2Cc2cccc(O)c21 | inactive | inactive | inactive |  |  |
| CCCCCCCCCCCCCCCCCCOCC(O)CO (stereo not drawn) | inactive | inactive | inactive |  |  |

| Structure (SMILES) | outcome [1] | outcome [2] | Potency [3] | activity change, negative = inhibition [1] | activity change, negative = inhibition [2] |
| --- | --- | --- | --- | --- | --- |
| CC(=O)NC(Cc1ccccc1)C(=O)O (stereo not drawn) | inactive | inactive | inactive |  |  |
| C[C@@H]1CC[C@@]2(OC1)O[C@H]1C[C@H]3[C@@H]4CC[C@H]5C[C@@H](O)CC[C@]5(C)[C@H]4CC(=O)[C@]3(C)[C@H]1[C@@H]2C |  |  | inactive | 4.72% [at 4.53 µM] | -4.08% [at 4.53 µM] |
| CC/C=C(\C(=O)N[C@@H]1C(=O)N2C(C(=O)OCOC(=O)C(C)(C)C)=C(COC(N)=O)CS[C@H]12)c1csc(N)n1 | inactive | inactive |  |  |  |
| COc1ccccc1O | inactive | inactive | inactive |  |  |
| COc1cc(C(=O)N2CCOCC2)cc(OC)c1OC | inactive | inactive | inactive |  |  |
| NCCNCCNCCNCCN |  |  | inactive | -1.07% [at 9.06 µM] | 14.1% [at 9.06 µM] |
| CCn1cc(C(=O)O)c(=O)c2cnc(N3CCNCC3)nc21 | inactive | inactive | inactive |  |  |
| Oc1ccc(C(O)CNCCCCCCNCC(O)c2ccc(O)c(O)c2)cc1O (stereo not drawn) | inactive | inactive | inactive |  |  |
| Cc1ccc2nc(N)[nH]c(=O)c2c1Sc1ccncc1 | inactive | inactive | inactive |  |  |
| CCN(CC)CCCC(C)Nc1c2ccc(Cl)cc2nc2ccc(OC)cc12 (stereo not drawn) | inactive | inactive | inactive |  |  |
| Cn1c(=O)c2c(ncn2CC2OCCO2)n(C)c1=O | inactive | inactive | inactive |  |  |
| CC1(C)S[C@@H]2[C@H](NC(=O)Cc3ccccc3)C(=O)N2[C@H]1C(=O)O (tested in a mixture with another compound) | inactive | inactive | inactive |  |  |
| Nc1ncnc2c1ncn2[C@@H]1O[C@H](CO)[C@@H](O)[C@H]1O | inactive | inactive | inactive |  |  |
| CSc1ccc2c(c1)C(N1CCN(C)CC1)Cc1ccccc1S2 (stereo not drawn) | inactive | inactive | inactive |  |  |
| CNCCCC1c2ccccc2C=Cc2ccccc21 | inactive | inactive |  |  |  |
| CCCCCCCCCCCCCCCC(=O)NCCO | inactive | inactive | inactive |  |  |
| CC(O)CN(CCN(CC(C)O)CC(C)O)CC(C)O (stereo not drawn) | inactive | inactive | inactive |  |  |
| C[C@H](N)[C@H](O)c1cccc(O)c1 | inactive | inactive | inactive |  |  |
